The values that follow come from PubChem BioAssay (Tox21).

Test [1] has as its target Gonadotropin-releasing hormone receptor (Homo sapiens) (UniProt P30968). Description: Human gonadotropin-releasing hormone receptor (GnRHR) small molecule agonists, calcium flux assay in GnRHR-HEK293 cells (AID 1920063). Note: nearly all actives have a fitted effect of over 35% in size. Put shortly: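 GnRHR-HEK293, 1500 cells/well, 18 h 37 C/5% CO2; Ca dye 1 h 37 C; cpd pinned (DMSO), agonist mode; kinetic FL 480/540, 3 min, 1 s reads; 15 conc, n=3.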

Test [2] addresses KiSS-1 receptor (Homo sapiens) (UniProt Q969F8). Description: Human kisspeptin (KISS1R) small molecule agonists, calcium flux assay in KISS1R-HEK293 cells (AID 1920064; active = well fitted activation curve with a large enough effect in the repeat runs). Put shortly:
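Stable human KISS1R HEK293 line; 18 h plating, 37 C/5% CO2; calcium dye 1 h 37 C; compound pin transfer; kinetic fluorescence Ex/Em 480/540, 3 min.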
(In general: Calcium flux is commonly read through the fluorescence of an indicator in the cells.)

Test [3] can be described thus: G protein-coupled receptor (GPCR) small molecule agonists, calcium flux assay: HEK293 wild type cell line counter screen (AID 1920065). The procedure, abridged: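 Kinetic fluorescence at Ex/Em 480/540, recorded every second over 3 min, served as the read-out after compound addition. Each compound was tested at 15 concentrations in triplicate on cells pre-loaded with calcium dye for 1 h.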

The nature of test [4]: p53 small molecule agonists, cell-based qHTS assay with rat liver microsomes (AID 1963578). The procedure, abridged:
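p53RE-bla cells were exposed to compounds together with rat liver microsomes (0.5 mg/mL final) and NADPH (0.5 mg/mL final) for 16 h at 37 C, then read by LiveBLAzer beta-lactamase fluorescence after 2 h at room temperature.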

The nature of test [5]: p53 small molecule agonists, cell-based qHTS assay with human liver microsomes: qHTS cell viability counter screen (AID 1963579). Note: nearly all actives have a fitted effect of over 45% in size. The procedure, abridged: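 p53RE-bla cells (4,000/well) were pre-incubated 5 h at 37 C, then given compounds in DMSO plus human liver microsomes (0.5 mg/mL final) and NADPH (0.5 mg/mL final) for 16 h at 37 C. Viability was read by CellTiter-Glo luminescence.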
On the technique in general: qHTS replaces the single test concentration by a dilution series.

The nature of test [6]: p53 small molecule agonists, cell-based qHTS assay with rat liver microsomes: qHTS cell viability counter screen (AID 1963580). Note: nearly all actives have a fitted effect of over 45% in size. Note: potency is the fitted concentration of half-maximal effect. The procedure, abridged:
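In HCT-116 cells carrying a p53 response element-bla reporter, compounds were metabolically activated in situ by rat liver microsomes with NADPH over 16 h. Cell ATP content then served as the cytotoxicity measure.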

Test [7] is described as follows: p53 small molecule agonists, cell-based qHTS assay: qHTS cell viability counter screen (AID 1963581). Note: nearly all actives have a fitted effect of over 45% in size. The procedure, abridged:
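HCT-116 p53RE-bla cells, 4,000/well, plated 5 h before compound pin transfer; 16 h at 37 C; bla substrate 2 h RT; then CellTiter-Glo, 30 min RT, luminescence.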

The nature of test [8]: p53 small molecule agonists, cell-based qHTS assay (AID 1963582; active = well fitted activation curve with a large enough effect in the signal ratio in the repeat runs, not every such curve was filed as active; the % refers to the signal ratio). The procedure, abridged: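 Reporter line: p53RE-bla. Pre-incubation 5 h, 37 C, 5% CO2; compound (DMSO, pin tool) 16 h, 37 C; B/G FRET substrate 2 h RT; fluorescence intensity read.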
For test [9], the target named is 5-hydroxytryptamine receptor 2A (Homo sapiens) (UniProt P28223). As to the kind of experiment: 5-hydroxytryptamine receptor 2A (HTR2A) small molecule antagonists, cell-based qHTS assay (AID 1963586). Note: nearly all actives have a fitted effect of over 45% in size. Put shortly: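 Antagonist-mode intracellular calcium assay: DOI (4 nM) added after 5 min compound pre-incubation at room temperature to dye-loaded HTR2A-CHO cells. Fluorescence followed for 3 min, sampled every second.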
Chain of 5-hydroxytryptamine receptor 2A (Homo sapiens) (P28223 whole entry, looked up): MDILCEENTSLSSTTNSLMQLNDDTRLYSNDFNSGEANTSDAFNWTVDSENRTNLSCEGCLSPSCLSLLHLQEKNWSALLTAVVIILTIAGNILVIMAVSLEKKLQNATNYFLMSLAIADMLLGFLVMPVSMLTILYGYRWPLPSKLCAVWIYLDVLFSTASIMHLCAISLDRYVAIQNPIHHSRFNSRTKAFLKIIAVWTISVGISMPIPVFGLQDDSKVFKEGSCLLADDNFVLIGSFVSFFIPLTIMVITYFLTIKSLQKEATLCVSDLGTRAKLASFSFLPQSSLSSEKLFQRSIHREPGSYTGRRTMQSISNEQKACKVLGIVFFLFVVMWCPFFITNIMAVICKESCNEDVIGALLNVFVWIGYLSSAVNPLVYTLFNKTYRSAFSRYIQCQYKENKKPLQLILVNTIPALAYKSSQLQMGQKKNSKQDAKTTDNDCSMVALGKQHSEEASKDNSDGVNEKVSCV

Test [10] shares this target. As to the kind of experiment: 5-hydroxytryptamine receptor 2A (HTR2A) small molecule agonists, cell-based qHTS assay (AID 1963587). Note: nearly all actives have a fitted effect of over 30% in size. Put shortly:
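HTR2A-CHO cells, plated 18 h at 37 C/5% CO2, dye-loaded 1 h at 37 C; compounds in DMSO added by pin tool (agonist mode). Intracellular calcium flux read as kinetic fluorescence on FDSS over 2 min at 1 s intervals.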

The target in test [11] is Muscarinic acetylcholine receptor M1 (Homo sapiens) (UniProt P11229). As to the kind of experiment: Cholinergic receptor muscarinic 1 (CHRM1) small molecule antagonists, cell-based qHTS assay (AID 1963588). Note: nearly all actives have a fitted effect of over 40% in size. The procedure, abridged: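 CHRM1-CHO calcium-flux assay, antagonist mode. Cells were seeded 18 h, dye-loaded 1 h at 37 C and given compound for 5 min at RT, then acetylcholine was added at 50nM. FDSS fluorescence was read 3 min; 15 concentrations, three runs.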
Chain of Muscarinic acetylcholine receptor M1 (Homo sapiens) (P11229 whole entry, looked up): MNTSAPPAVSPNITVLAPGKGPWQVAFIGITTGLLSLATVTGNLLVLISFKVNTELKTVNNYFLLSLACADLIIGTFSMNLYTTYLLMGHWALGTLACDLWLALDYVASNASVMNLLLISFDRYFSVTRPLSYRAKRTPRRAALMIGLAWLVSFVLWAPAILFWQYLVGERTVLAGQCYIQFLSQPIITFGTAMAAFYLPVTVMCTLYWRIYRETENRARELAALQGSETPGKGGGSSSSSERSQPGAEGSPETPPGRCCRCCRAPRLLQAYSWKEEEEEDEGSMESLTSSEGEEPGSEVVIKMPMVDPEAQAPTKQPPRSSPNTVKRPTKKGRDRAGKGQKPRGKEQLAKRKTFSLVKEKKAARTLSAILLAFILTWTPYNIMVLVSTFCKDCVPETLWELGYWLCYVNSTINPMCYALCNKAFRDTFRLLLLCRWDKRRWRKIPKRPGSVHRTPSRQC

A short description of test [12]: cAMP Responsive Elements (CRE) small molecule antagonists, cell-based qHTS assay (AID 1963591; active = well fitted inhibition curve with a large enough effect in the signal ratio in the repeat runs, not every such curve was filed as active; the % refers to the signal ratio; note: potency is the fitted concentration of half-maximal effect). Put shortly:
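Beta-lactamase reporter read by FRET substrate (LiveBLAzer B/G) after 2 h at room temperature. CRE-bla HEK293T cells had received compound plus 0.25 uM (final) NKH477 for 3 h at 37 °C.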

For test [13], the target named is Beta-2 adrenergic receptor (Homo sapiens) (UniProt P07550). Description: Adrenergic beta2 receptor (ADRB2) small molecule antagonists, cell-based qHTS assay (AID 1963592). Note: series mostly up to about 92 µM; nearly all actives have a fitted effect of over 50% in size. The procedure, abridged:
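Cells (CHO, stable ADRB2 overexpression) incubated 18-20hr at 37C; compounds added from DMSO; agonist mix (1nM isoproterenol, 100uM IBMX, 25uM Ro-20-1724) added; 0.5hr RT; d2-cAMP and anti-cAMP-cryptate added; 1hr RT; 665/615 nm read.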

The target is the same in test [14]. As to the kind of experiment: Adrenergic beta2 receptor (ADRB2) small molecule agonists, cell-based qHTS assay (AID 1963593).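 For activation: CHO cells stably overexpressing human ADRB2.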 Note: potency is the fitted concentration of half-maximal effect. Put shortly: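 CHO cells stably over-expressing ADRB2 were plated overnight at 37C, then dosed with compounds plus a stimulation mix containing 100uM IBMX and 25uM Ro-20-1724 for 0.5hr at room temperature. cAMP was measured by HTRF competition, 1hr.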

Test [15] deals with D(2) dopamine receptor (Homo sapiens) (UniProt P14416). As to the kind of experiment: Dopamine D2 receptor (DRD2) small molecule agonists, cell-based qHTS assay (AID 1963594). Note: nearly all actives have a fitted effect of over 35% in size. Put shortly: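 HEK293 cells stably expressing DRD2 were cultured 24 h at 37 C, then given Ro20-1724 (0.1 mM final) and compounds for 10 min at room temperature. NKH477 (200nM) was then added for 30 min. cAMP was read by HTRF.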
Chain of D(2) dopamine receptor (Homo sapiens) (P14416 whole entry, looked up): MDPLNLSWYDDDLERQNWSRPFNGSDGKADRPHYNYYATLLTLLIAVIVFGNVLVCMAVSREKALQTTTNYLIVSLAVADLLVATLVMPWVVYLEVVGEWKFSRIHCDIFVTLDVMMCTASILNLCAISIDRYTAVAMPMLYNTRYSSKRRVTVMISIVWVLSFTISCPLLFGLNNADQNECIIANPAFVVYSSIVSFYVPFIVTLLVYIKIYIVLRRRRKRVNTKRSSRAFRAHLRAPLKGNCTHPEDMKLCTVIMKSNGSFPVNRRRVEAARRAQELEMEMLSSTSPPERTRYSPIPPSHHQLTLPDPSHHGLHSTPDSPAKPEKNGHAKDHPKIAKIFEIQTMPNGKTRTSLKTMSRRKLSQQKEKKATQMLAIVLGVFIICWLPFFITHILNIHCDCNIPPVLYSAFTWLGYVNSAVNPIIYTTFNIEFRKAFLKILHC

The target is the same in test [16]. Description: Dopamine D2 receptor (DRD2) small molecule antagonists, cell-based qHTS assay (AID 1963595; active = well fitted inhibition curve with a large enough effect in the signal ratio in the repeat runs, with a control signal flat; the % refers to the signal ratio; note: potency is the fitted concentration of half-maximal effect). Put shortly: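 Antagonist mode in DRD2-HEK293 cells: after compound addition with 0.1 mM Ro20-1724, cells received quinpirole (12 nM) and NKH477 (200 nM) for 30 min at room temperature; HTRF cAMP read after 1 h detection.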
Test [17] has as its target Muscarinic acetylcholine receptor M1 (Homo sapiens) (UniProt P11229). Description: Cholinergic receptor muscarinic 1 (CHRM1) small molecule agonists, cell-based qHTS assay (AID 1963589). Note: nearly all actives have a fitted effect of over 35% in size. Put shortly:
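Human M1 in stable CHO line; 18 h plating, 1 h dye load 37 C; cpd added (agonist mode); Ca2+ fluorescence kinetic read, 1 s intervals; 15 conc, 3 runs.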

The nature of test [18]: Nuclear factor erythroid 2-related factor 2/antioxidant responsive element (Nrf2/ARE) small molecule agonists: luciferase reporter gene qHTS assay in human keratinocytes (AID 1919969). Note: nearly all actives have a fitted effect of over 35% in size. Note: potency is the fitted concentration of half-maximal effect.
A short description of test [19]: p53 small molecule agonists, cell-based qHTS assay with human liver microsomes (AID 1963577). Put shortly:
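p53RE-bla reporter cells were pre-incubated 5 h at 37 C, then treated with compounds plus human liver microsomes (0.5 mg/mL final) and NADPH (0.5 mg/mL final) for 16 h at 37 C. Beta-lactamase activity was read by LiveBLAzer fluorescence after 2 h at room temperature.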

Test [20] is described as follows: cAMP Responsive Elements (CRE) small molecule agonists, cell-based qHTS assay (AID 1963590). Put shortly:
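HEK 293T CRE-bla, 2,000 cells/well, 18 h preincubation 37 C/5% CO2; cpds (DMSO) pinned, 3 h; LiveBLAzer B/G FRET substrate, 2 h RT.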

The structures appear in SMILES notation. Records with an inconclusive call do not appear. Calls of active or inactive are those of the source. Unless noted, calls come from the whole dose curve.

Chain of KiSS-1 receptor (Homo sapiens) (Q969F8 whole entry, looked up): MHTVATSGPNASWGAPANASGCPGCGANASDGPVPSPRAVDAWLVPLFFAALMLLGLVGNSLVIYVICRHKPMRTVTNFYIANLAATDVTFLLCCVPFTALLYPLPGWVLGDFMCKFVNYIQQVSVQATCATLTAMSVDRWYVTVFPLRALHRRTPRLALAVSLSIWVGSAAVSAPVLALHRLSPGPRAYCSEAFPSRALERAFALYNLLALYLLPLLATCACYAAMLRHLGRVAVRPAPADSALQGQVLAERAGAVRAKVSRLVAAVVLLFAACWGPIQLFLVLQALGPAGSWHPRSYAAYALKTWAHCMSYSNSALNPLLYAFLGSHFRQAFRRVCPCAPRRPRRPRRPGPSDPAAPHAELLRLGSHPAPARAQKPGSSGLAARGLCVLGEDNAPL
Chain of Beta-2 adrenergic receptor (Homo sapiens) (P07550 whole entry, looked up): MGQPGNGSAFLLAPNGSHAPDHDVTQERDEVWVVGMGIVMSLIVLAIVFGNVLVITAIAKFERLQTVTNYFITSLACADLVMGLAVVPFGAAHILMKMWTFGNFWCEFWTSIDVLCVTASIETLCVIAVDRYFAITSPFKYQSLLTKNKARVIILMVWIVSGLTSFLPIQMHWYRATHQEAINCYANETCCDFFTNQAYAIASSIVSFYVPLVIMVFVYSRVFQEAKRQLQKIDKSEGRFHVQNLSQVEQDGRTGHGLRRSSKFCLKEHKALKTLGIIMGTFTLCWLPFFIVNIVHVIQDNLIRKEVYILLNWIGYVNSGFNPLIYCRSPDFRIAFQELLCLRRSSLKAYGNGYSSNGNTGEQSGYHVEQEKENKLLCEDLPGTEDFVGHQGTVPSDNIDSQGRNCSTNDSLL
Chain of Gonadotropin-releasing hormone receptor (Homo sapiens) (P30968 whole entry, looked up): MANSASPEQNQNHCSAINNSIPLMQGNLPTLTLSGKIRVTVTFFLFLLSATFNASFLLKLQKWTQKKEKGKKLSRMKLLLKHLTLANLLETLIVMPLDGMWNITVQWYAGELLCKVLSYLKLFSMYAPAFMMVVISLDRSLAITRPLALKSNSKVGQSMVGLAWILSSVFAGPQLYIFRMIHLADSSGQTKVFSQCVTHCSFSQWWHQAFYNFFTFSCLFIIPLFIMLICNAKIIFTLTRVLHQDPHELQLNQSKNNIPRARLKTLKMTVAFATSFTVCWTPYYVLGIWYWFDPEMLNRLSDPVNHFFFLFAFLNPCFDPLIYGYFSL

On to `Brc1ccc(Oc2ccc(Br)cc2Br)c(Br)c1`, for which the Potency entry in [1], in test [2], in test [3], in test [4], in [5] and in test [6] was “inactive” throughout. Besides, the Potency entry in test [7], in test [8], in test [9], in [10], in test [11] and in [12] was “inactive” each time. Moreover, the Potency entry in test [13], in [14], in test [15] and in test [16] was “inactive” in each case.

In the case of `c1cc[c]([Hg][c]2ccccc2)cc1`, the Potency result in test [1], in test [2], in [3], in [4], in test [9] and in [10] was “inactive” in each case. The Potency result in test [17] is “inactive”. For the same compound, the Potency in test [16] is 4.33 µM (active).

As to `Oc1c(Cl)c(Cl)cc(Cl)c1Cl`, the Potency result in [18], in [2], in test [3], in test [4], in test [5] and in test [6] was “inactive” each time. In addition, the Potency result in test [7], in test [9], in [10], in test [11], in [17] and in test [13] was “inactive” throughout. Besides, the Potency entry in test [14] and in [16] was “inactive” in each case.

As to `CN1CCc2cc3c(cc2C1O)OCO3` (stereo not given), the Potency in test [18] was 54.8 µM (active). The Potency result in [5], in [6], in test [7], in test [9], in [10] and in test [17] was “inactive” in each case. Moreover, the Potency result in test [13], in test [15] and in test [16] was “inactive” in each case.

Turning to `ClC1=C(Cl)[C@]2(Cl)[C@@H]3[C@@H](Cl)[C@H]4O[C@H]4[C@@H]3C1(Cl)C2(Cl)Cl`, the Potency result in test [18], in [2], in test [3], in [19], in [4] and in [5] was “inactive” in each case. Further, the Potency result in test [6], in test [7], in test [9], in test [10] and in test [17] was “inactive” in each case. Also, the Potency in test [14] was 61.1 µM (active).

Turning to `CCOP(=S)(OCC)Oc1nc(Cl)n(C(C)C)n1`, the Potency entry in test [18], in test [2], in test [3], in test [5], in test [6] and in test [7] was “inactive” throughout. Further, the Potency entry in test [8], in test [9], in test [10], in test [11], in test [17] and in test [20] was “inactive” throughout. Further, the Potency entry in [12], in test [13], in [14] and in [15] was “inactive” throughout.

Regarding `C=CC(=O)OCCCCOC(=O)C=C`, the Potency in test [18] was 24.3 µM (active). In addition, the Potency entry in test [2], in test [3], in test [19], in [4], in test [5] and in [6] was “inactive” in each case. Moreover, the Potency result in test [7], in test [8], in test [9], in test [10], in [11] and in [13] was “inactive” each time. In addition, the Potency result in test [15] and in test [16] was “inactive” each time.

In the case of `O=C(CCl)C(Cl)Cl`, the Potency in [18] was 7.77 µM (active); in [6] it was 13 µM (active); in test [12] it was 21.9 µM (active). For the same compound, the Potency result in [2], in [3], in test [19], in [4], in [7] and in test [9] was “inactive” in each case. For the same compound, the Potency entry in test [10], in test [11], in [17], in test [13] and in test [16] was “inactive” in each case.
